# According to PubChem BioAssay AID1220 (Sanford-Burnham Center for Chemical Genomics, 2008):
# The whole screen tested about 190,000 compounds, of which about 1,300 (0.68%) were called active. Many of the other results were omitted from the sample, so actives are more common in it than they were. Values without a mark were called inactive. Cut-off read from the data, not from the text of the source: active = inhibition above about 50%; inactive = the rest.
# Molecular target: Mannose-6-phosphate isomerase (Homo sapiens) (UniProt P34949)
# Sequence (P34949 whole entry, looked up): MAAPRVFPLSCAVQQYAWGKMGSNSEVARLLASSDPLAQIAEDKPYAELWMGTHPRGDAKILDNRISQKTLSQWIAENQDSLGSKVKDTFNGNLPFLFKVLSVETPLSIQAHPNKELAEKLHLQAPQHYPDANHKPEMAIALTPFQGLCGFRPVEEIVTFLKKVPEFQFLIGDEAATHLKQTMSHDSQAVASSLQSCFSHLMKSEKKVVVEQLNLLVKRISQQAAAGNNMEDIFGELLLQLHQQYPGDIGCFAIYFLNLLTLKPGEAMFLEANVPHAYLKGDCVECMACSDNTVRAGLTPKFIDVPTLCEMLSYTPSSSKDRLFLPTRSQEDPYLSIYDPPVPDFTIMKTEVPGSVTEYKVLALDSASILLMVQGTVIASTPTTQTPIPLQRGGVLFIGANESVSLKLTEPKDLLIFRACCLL
# Experiment: MPI inhibition at elevated mannose 6-phosphate – biochemical, fluorescence intensity, high mannose 6-phosphate, primary screen (AID 1220)
# Conditions: recombinant PMI enzyme, coupled fluorescence intensity; at 20 µM; hits give high values
row,SMILES,inhibition
1,CCOP(=O)(OCC)C(Nc1ccccn1)c1ccccc1 (configuration not stated),-3.9%
2,CCn1cc(Cl)c(C(=O)Nc2nc3ccccc3n2CCN2CCCCC2)n1,-2.9%
3,CCc1ccc(NC(=O)CO/N=C(\C)c2cc3ccccc3o2)cc1,45%
4,C=CCNc1cc(N2CCCC2)ccc1[N+](=O)[O-],51.8% (active)
5,O=C(NC1CCCCC1)NC1CC2CCC(C1)N2C(=O)NCc1ccccc1 (configuration not stated),-7.9%
6,COc1cccc(C2CC(=O)N3CN(c4cccc(Cl)c4C)CSC3=C2C#N)c1OC (configuration not stated),0.2%
7,CCOC(=O)/C(C#N)=C/c1cc2ccc(C)cc2nc1Cl,21.5%
8,Clc1ccc(CSc2ncnc3nc[nH]c23)cc1,3.6%
9,C#CCNC(=O)C1=C[C@@H](c2ccc(C(F)(F)F)cc2)C[C@@H](OCCCCO)O1,38.5%
10,O=c1cc(CCl)nc2sc3ccccc3n12,-13.1%
11,COc1cccc(CNc2ccc(F)c(Cl)c2)c1OC,-11%
12,O=S(=O)(Nc1cc(Sc2cccc3cccnc23)c(O)c2ccccc12)c1ccc(F)cc1,51.1% (active)
13,CCOC(=O)N1CCN(C(=O)C2CCN(CC3CCCCC3)CC2)CC1,-10.5%
14,CC(=O)Nc1nonc1NC(C)=O,10.7%
15,CCCN1CCN(CCCNC(=S)Nc2ccc(OC)cc2)CC1,6.6%
16,Cc1cc(C)n(C(=O)CCCCCC(=O)n2nc(C)cc2C)n1,-6.2%
17,Cc1nn(-c2ccccc2)c(C)c1C(=O)OCC(=O)c1c(N)n(CC(C)C)c(=O)n(C)c1=O,4.3%
18,CCOC(=O)C1(C)C=C(Nc2ccc(C)cc2)C(=O)N1c1ccc(C)cc1 (configuration not stated),-5.2%
19,Cc1cc(O)ccc1N/C=C1\CCCC1=O,54.1% (active)
20,Cc1cc(CNC(=O)COc2ccccc2F)c2ccccc2n1,-0.4%
21,CCCNC(=O)/C=C/c1ccc(S(=O)(=O)Nc2ccccc2OC)cc1,-3.6%
22,COCCCNC(=S)NNC(=O)c1ccc(S(=O)(=O)N2CCC(C)CC2)cc1,-5.4%
23,CCN(CC)CCCNC(=O)c1ccc2c(SCC(=O)O)c3c(nc2c1)CCC3,-9.3%
24,O=C(c1ccccc1F)c1cc2c(cc1[N+](=O)[O-])OCCO2,51.7% (active)
25,CC(C)c1ccc(C2CC(=O)N3CN(Cc4ccco4)CSC3=C2C#N)cc1 (configuration not stated),76% (active)
26,O=C1C(Nc2ccc(O)cc2)=C/C(=N/S(=O)(=O)c2cccs2)c2ccccc21,47.6%

row,SMILES,inhibition
1,COc1ccc(C2=COc3ccccc3C(=O)N2)cc1,-6.2%
2,CCn1c2ccccc2c2nc3ccccc3nc21,8.1%
3,COc1cc(-c2ccc(NC(=O)CN3CCC(C)CC3)c(OC)c2)ccc1NC(=O)CN1CCC(C)CC1,21%
4,COc1ccc(C(=O)C[n+]2cn(C(F)F)c3ccccc32)c(F)c1,-11.8%
5,COc1ccc(-c2[nH]ncc2CNCC(C)(C)N2CCOCC2)cc1F,8.1%
6,O=C(CCNC(=O)Cn1ccc2ccccc2c1=O)NCCCN1CCOCC1,10.9%
7,CC(NC(=S)Nc1cccc(C(F)(F)F)c1)C(C)(C)C (configuration not stated),54.2% (active)
8,CN=C(Nc1cccc(OC)c1)SC1CC(=O)N(c2ccc(C(=O)O)cc2)C1=O (configuration not stated),8.7%
9,CCOC(=O)C1=C(c2ccccc2)OC(N)=C(C#N)C1c1cccnc1 (configuration not stated),11.6%
10,COc1cccc(NC(=O)N2CCCC2C(=O)Nc2ccc3c(c2)OCCO3)c1 (configuration not stated),7%
11,COc1ccc(N2C(=O)CSC(c3ccccc3)C2=O)cc1 (configuration not stated),4.1%
12,COc1ccc(-n2c(C(C)n3nc(C)c([N+](=O)[O-])c3C)n[nH]c2=S)cc1 (configuration not stated),-11.8%
13,COc1ccc(CCC(=O)N2c3ccccc3CC2C)cc1 (configuration not stated),14.3%
14,O=c1[nH]c(Cc2ccccn2)nc2scc(-c3ccccc3Cl)c12,-108%
15,COc1ccc(NC(=O)c2onc(C)c2Cl)cc1OC,-15%
16,O=[N+]([O-])c1cc(CN2CCOCC2)c2cccnc2c1O,40.5%
17,C=C1C(=O)[C@@]23[C@H](O)C[C@@H]4C(C)(C)CC[C@H](O)[C@]4(C)[C@@H]2C[C@H](O)[C@@H]1[C@H]3O,52.3% (active)
18,CCS(=O)(=O)N1Cc2ccccc2CC1C(=O)Nc1ncc(C)s1 (configuration not stated),-7.1%
19,CC1=CC(C)(C)Nc2ccc(OC(=O)C(C)N3C(=O)c4ccccc4C3=O)cc21 (configuration not stated),24.3%
20,Cc1nn(-c2cccc(Cl)c2)c(Cl)c1/C=N/NC(=O)c1cccnc1,55.5% (active)
21,CN1c2ccccc2N(C)C1(C)c1ccccc1,31.1%
22,COc1ccc(NC(=O)CCCN2C(=O)/C(=C\c3ccco3)SC2=S)cc1,13.4%
23,CCCCn1c2nc3ccccc3nc2c2c(=O)n(CCC(C)C)cnc21,-12.9%
24,CCNC(=O)CC1C(=O)N(CC)C(=S)N1NC(=O)c1cccnc1 (configuration not stated),-4.7%
25,Cc1cc2nc3c(=O)[nH]c(=O)[nH]c3nc2c([N+](=O)[O-])c1N,53.3% (active)
26,COc1ccc(CC(=O)OC(C)CN2CCOCC2)cc1 (configuration not stated),-1.4%

row,SMILES,inhibition
1,C/C(CC(=O)Nc1cccc(Cl)c1Cl)=N\NC(=O)c1ccccc1C,2.3%
2,C/C(=C\C(=O)Nc1cc(C)on1)c1ccccc1,15.6%
3,COc1ccccc1/C=C/C1=NC(=C\N(C)C)/C(=O)O1,56.8% (active)
4,CC(=O)N1CCC(=NNS(=O)(=O)c2ccc(C)c([N+](=O)[O-])c2)CC1,-31.5%
5,CNc1nc2[nH]c(=O)c3c(c2s1)OC(N)=C(C#N)C3c1ccccc1 (configuration not stated),52% (active)
6,COc1cc(CNc2ccc(O)cc2)cc(Br)c1OCc1ccccc1F,57.4% (active)
7,CCCOc1ccc(N2C(=O)CC(N3CCC(O)(c4cccc(C(F)(F)F)c4)CC3)C2=O)cc1 (configuration not stated),7.5%
8,CCN(CC)P(=O)(Nc1ccccc1Br)c1ccc(N(C)C)cc1NC(=O)c1ccco1 (configuration not stated),16.4%
9,C=CCNC(=S)Nc1ccccc1,9%
10,COCCN(CCOC)c1nc(N)c2c(N)nc3c(c2c1C#N)CC(=O)N3Cc1ccc(Cl)cc1,25.1%
11,Cc1ccc(C2NC(=O)NC3=C2CCc2ccccc23)cc1 (configuration not stated),40.5%
12,COc1cc(C(c2oc(CO)cc(=O)c2O)c2oc(CO)cc(=O)c2O)cc(OC)c1OC,-11.4%
13,Cc1ccc(-c2nc(C3CCCN(S(=O)(=O)c4ccc(C)cc4)C3)no2)cc1 (configuration not stated),5.6%
14,CN(C)c1cccc(C(=O)NC2CCCCCC2)c1,5.6%
15,CC(C)C(c1nnnn1Cc1ccc(F)cc1)N1CCSCC1 (configuration not stated),4.6%
16,Cc1cc(C)nc(NC(=O)c2cc(Br)ccc2Cl)n1,-2.5%
17,C=CCN(CC=C)C(=S)Nc1ccc(OC)c(OC)c1,20.1%
18,O=[N+]([O-])c1cc(Cl)c(O)c2ncccc12,32.5%
19,CC(C)C(=O)NC(=S)Nc1ccc(S(=O)(=O)NC(C)(C)C)cc1,-1.7%
20,Cc1cccc(C)c1NS(=O)(=O)c1ccc2c(c1)C(=O)c1ccccc1C2=O,21%
21,CN(C)c1ccc(C(CNS(=O)(=O)c2ccc3ccccc3c2)c2c[nH]c3ccccc23)cc1 (configuration not stated),13.6%
22,O=C(CCN1CCCCC1)c1ccc2c(c1)OCCO2,43%
23,O=[N+]([O-])c1ccc(N2CCOCC2)cc1N1CCCCC1,-3.2%
24,O=C(CSCc1ccc(Cl)cc1)NCCSCc1ccco1,4%
25,Cc1cccc2cc(CN(CCCN(C)C)C(=S)NCCc3ccccc3)c(=O)[nH]c12,-1.6%
26,C=CCOc1ccc(/C(CC)=N/O)c(OC)c1,6.3%

row,SMILES,inhibition
1,COc1cc(NC(=S)Nc2ncccc2C)cc(OC)c1OC,31%
2,Cc1c(O)ccc(NS(=O)(=O)c2ccccc2)c1C,5%
3,O=C1Nc2c(Br)cc(Br)cc2C1(O)N1CCOCC1 (configuration not stated),55.6% (active)
4,CCC(=O)NC(c1ccc([N+](=O)[O-])cc1)c1c(O)ccc2ccccc12 (configuration not stated),14.3%
5,COc1ccc(C(C(=O)Nc2ccc3c(c2)OCO3)N(C)C(=O)Cc2c[nH]c3ccccc23)cc1 (configuration not stated),18.8%
6,CCc1c(C(C)S(=O)(=O)c2ccc(C)cc2)[nH]c(=O)n1-c1ccc(C)cc1 (configuration not stated),-35.3%
7,CCOC(=O)N1CCN(C(=O)CS(=O)(=O)c2cn(Cc3ccccc3Cl)c3ccccc23)CC1,3.6%
8,Cc1ccc2ncccc2c1[N+](=O)[O-],9.7%
9,CCOc1cc(NC(=S)NC)c(OCC)cc1NC(=O)c1ccc(OC)cc1,49.8%
10,COc1cccc(C2CC(c3c(Cl)cccc3Cl)n3nc(N)nc3N2)c1 (configuration not stated),11.8%
11,CC[n+]1c(/C=C/N(C)c2ccccc2)oc2ccc(Cl)cc21,51.8% (active)
12,COc1cc(NC(=S)N2CCC(C(O)(c3ccccc3)c3ccccc3)CC2)cc(OC)c1,52.9% (active)
13,CC(C)OCc1c(C(=O)OC/C(O)=C(\C#N)c2nc3ccccc3[nH]2)oc2ccccc12,28.4%
14,COc1ccccc1NC(=O)NCC(c1ccco1)N1CCCCC1 (configuration not stated),0.2%
15,CC(C)CN(C(=O)CN1CCN(c2ccc(F)cc2)CC1)c1c(N)n(CC(C)C)c(=O)[nH]c1=O,-8.7%
16,Nc1nc(-c2ccccc2)c(-c2ccccc2)s1,-7.6%
17,Cc1ccc(S(=O)(=O)Nc2ccc(O)c(Sc3ncn[nH]3)c2)cc1,27.6%
18,COc1ccc2nc3ccccc3nc2c1NC(=O)c1ccc(Cl)cc1Cl,17.8%
19,O=C1CN2NC(=S)N(c3ccc(Cl)cc3)C2=CN1c1ccc(Cl)cc1,-2.8%
20,CCC(=O)Nc1ccc(S(=O)(=O)NCc2ccco2)cc1,-9.3%
21,O=C(/C=C/c1ccc2c(c1)OCO2)NCCSCc1ccc(Cl)cc1Cl,12.8%
22,COc1ccc(S(=O)(=O)N2CCOC2CNC(=O)C(=O)NCCc2ccc(OC)c(OC)c2)cc1 (configuration not stated),-0.2%
23,COc1ccc(C(=O)c2ccc(OC)c3cccc(O)c23)cc1OC,14.7%
24,CNc1cccc2c1C(=O)c1ccccc1C2=O,24.4%
